Compounds with a hit are over-represented: about 15% of the library has one in this group of screens.
HCV inhibitor: HCV inhibition; Huh7.5.1 HCVcc-Cre infection, luciferase reporter, 44 h; Potency, µM (top dose mostly 41.8 µM), for the others: at the highest dose activity change, negative = inhibition, hits mostly inhibitors; actives 3.4% (n = 340,000); AID 651820; also: potency is read from the fitted curve at half-maximal effect; % is scaled to controls: 0 for no effect and ±100 for the full control effect
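Infectious HCVcc-Cre (~0.5 moi) was added to cells just after compound, with cells seeded 4 h earlier at 1,000 per well. Luciferase activity after 44 h culture reported infection; substrate was incubated 15 min at room temperature before reading.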
SARS PLpro yeast: inhibitors of SARS-CoV papain-like protease in yeast; actives 0.19% (n = 330,000); S. cerevisiae expressing SARS-CoV PLpro, growth rescue; Potency, µM (series often up to 32.9 µM), inactives show top-dose activity, positive = growth rescue, actives largely listed as activators; AID 485353; calls by dose curve; also: potency is read from the fitted curve at half-maximal effect; 0% is about no effect; nearly all actives have a fitted effect of over 55% in size
HCMV inh: inhibitors of human cytomegalovirus. activity change, negative = inhibition, % at 57.5 µM. HFF cells, HCMV-luciferase reporter, 72 h; hits give low values. AID 1259415. actives 4.5% (n = 410,000); in the data active = activity change below about -60%; inconclusive = no clear call, values can overlap the other calls; inactive = above about -39%; also: % is scaled to controls: 0 for no effect and ±100 for the full control effect
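After 16 h attachment at 37C, HFF cells received test compound and HCMV-luciferase (1 PFU/cell); reporter luminescence read 72 h later, data normalized against buffer-only and known inhibitor Salinomycin.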
Pf growth 96h: inhibits malaria parasite growth, 96 h | actives 6.9% (n = 320,000) | Potency, µM (doses to about 28.7 µM), for inactives: at the highest dose activity change, negative = inhibition, hits mostly inhibitors | AID 504834 | P. falciparum luciferase reporter growth, 96 h; also: potency is read from the fitted curve at half-maximal effect; % is scaled to controls: 0 for no effect and ±100 for the full control effect
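Two parasite generations (96 h, 37 C, 5% CO2) of compound exposure in infected erythrocytes (0.05% parasitemia, 2% hematocrit). Luciferase-reporter P. falciparum; decreased luminescence indicates inhibited growth, aimed at apicoplast-acting delayed death.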
Pf growth 48h: inhibits P. falciparum growth in the first generation, 48 h; actives 5.9% (n = 310,000); P. falciparum luciferase growth in erythrocytes, 48 h; Potency, µM (top dose mostly 28.7 µM), for inactives: at the top dose activity change, negative = inhibition, most hits filed as inhibitors; AID 504832; also: potency is read from the fitted curve at half-maximal effect; % is scaled to controls: 0 for no effect and ±100 for the full control effect
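Luciferase-expressing parasites in RBCs, 2% Hct / 0.1% parasitemia final; RPMI 1640 + 0.5% Albumax; 37 C, 5% CO2, one generation; luminescence read-out, lower signal = inhibition.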
Sm TGR block: inhibitors of Schistosoma mansoni thioredoxin glutathione reductase. Q962Y6. purified TGR, DTNB reduction, TNB absorbance 405 nm. Potency, µM (highest dose often 114 µM), without a hit: top-dose activity change, negative = inhibition, usual class: inhibitors. actives 3% (n = 360,000); also: potency is read from the fitted curve at half-maximal effect; % is scaled to controls: 0 for no effect and ±100 for the full control effect; nearly all actives have a fitted effect of over 60% in size
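Kinetic colorimetric format: TGR-catalysed, NADPH-driven DTNB reduction monitored via TNB absorbance. Enzyme dispensed at 20 nM; compound exposure 15 min at room temperature before reaction start.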
* hit, by the source's call; ? = inconclusive; · = no result shown; [ ] = remark or other dose. Unless noted, calls follow the shape of the dose curve; as a rule, active = well fitted curve in the direction sought with a large enough effect; inconclusive = small, poorly fitted or top-dose-only effect, or another doubt; inactive = no such curve, though single readings can be large; an effect the other way counts as inactive or inconclusive.

SMILES	HCV inhibitor	SARS PLpro yeast	HCMV inh	Pf growth 96h	Pf growth 48h	Sm TGR block
COc1ccc(C2(c3ccc(OC)cc3)NC(=O)N(CC(=O)Nc3ccccc3C(F)(F)F)C2=O)cc1	?	-2%	17	12µM*	?	-23%
CCOC(=O)N1CCN(C(=O)c2ccc(CSc3ccc(Cl)cc3)cc2)CC1	?	0%	-71*	?	?	8%
CCOC(=O)c1c(C)[nH]c(CCC(=O)NCCCN2CCN(c3ccc(F)cc3)CC2)c1C	·	·	-33	·	·	1%
Cc1ccc(CCNC(=O)C(C)n2nc(C)c3c(C)n(-c4ccccc4)nc3c2=O)cc1 (stereo unspecified)	-13%	-8%	-31	?	-14%	-5%
CC12CCC(=O)C=C1CCC1C2C(O)CC2(C)C1CCC21OCC1=O (stereo unspecified)	19%	·	-92*	·	·	·
Cc1ccc(OCCC(=O)Nc2ccc(C)c(S(=O)(=O)N3CCOCC3)c2)cc1	?	-10%	0	?	?	-10%
CC(=O)N1CCN(c2nc(CC(C)C)c3c(c2C#N)CCC3)CC1	?	-1%	-25	?	?	-11%
Cc1ccccc1N(CC(=O)NCCSCc1ccco1)S(C)(=O)=O	-3%	0%	-15	?	-10%	22µM*
O=c1[nH]c(/C=C\c2cccnc2)c([N+](=O)[O-])c(=O)[nH]1	27%	-2%	14	55%	?	-24%
COc1cc2c(=O)c(S(=O)(=O)c3ccccc3)cn(CC(=O)Nc3ccccc3C)c2cc1OC	·	·	6	·	·	-5%
O=C1c2ccccc2C(Nc2ccc(-c3nc4ccccc4[nH]3)cc2)N1Cc1ccco1 (stereo unspecified)	10µM*	-6%	-39	19%	?	-28%
O=C(Nc1ccc(F)c(Cl)c1)N1CCCCCC1	16%	1%	57	-44%	51%	0%
CCOC(=O)C1(C)CCCN(C(=O)c2cccnc2)C1 (stereo unspecified)	·	·	-3	·	·	·
COc1ccccc1OCC(=O)N/N=C/C=C/c1ccc([N+](=O)[O-])o1	?	-39%	-38	1.5µM*	4.1µM*	45µM*
CNC(=O)CSc1nnc(-c2ccco2)n1-c1cccc(C)c1C	-16%	0%	88	?	?	-1%
Cc1cc(C)cc(N2C(=O)CSC23C(=O)N(CC(=O)NC2CCCCC2)c2ccccc23)c1 (stereo unspecified)	·	·	-6	·	·	-7%
CC[C@H](CO)Oc1cc(NCc2ccc(Cl)c(Cl)c2)c2ncn(C(C)C)c2c1	11µM*	1%	19	·	·	·
CN(C)CC/C=C1/c2cc(F)ccc2CSc2ccc(F)cc21	?	13%	26	?	?	0%
CCOC(=O)CSc1nc2sc3c(c2c(=O)n1-c1ccc(OCC)cc1)CCN(C)C3	?	0%	-30	0.74µM*	13µM*	-13%
COc1ccc(C(=O)NC(=S)Nc2ccc(CN3CCCCC3)cc2)cc1Cl	-18%	-1%	?	31%	?	40µM*
Cc1ccc2[nH]c(=O)c(CN(CCCN(C)C)C(=O)Nc3ccc(Cl)cc3)cc2c1	10µM*	-3%	0	·	-16%	-5%
Cc1ccc(S(=O)(=O)N2CCCCC2)cc1NC(=O)COC(=O)c1ccccc1F	-19%	-1%	78	-8%	-17%	23%
Cc1cc(C)nc(SCc2nnc(SCC(N)=O)n2Cc2ccco2)n1	-9%	0%	-5	?	32%	0%
CCN(C(=O)CSc1nc2cc(S(=O)(=O)N(CC)CC)ccc2o1)C1CCS(=O)(=O)C1 (stereo unspecified)	?	-2%	-34	?	?	4%
CN(Cc1ccccc1)C(=O)c1ccc2sc([C@H]3C[C@H](O)[C@@H](CO)O3)nc2c1	·	·	1	·	·	·
SMILES	HCV inhibitor	SARS PLpro yeast	HCMV inh	Pf growth 96h	Pf growth 48h	Sm TGR block
CCC(=O)Nc1nc2c(OC)ccc(OC)c2s1	11µM*	-9%	29	-3%	·	0%
CCOC(=O)c1c(NC(=O)CSc2nnc(N)s2)sc(C)c1-c1ccc(C)cc1	25µM*	-97%	?	10µM*	?	-8%
CCOC(=O)CNC(=O)COc1ccc(Cl)cc1Br	7%	-1%	-16	10µM*	5%	-12%
CC(C)(C)C(=O)NC(=S)N1CCCC1	3%	-2%	0	-20%	10%	-12%
Cn1c(=O)c(C(=O)COC(=O)c2cc(-c3ccccc3)nc3ccccc23)c(N)n(Cc2ccccc2)c1=O	0%[8.37 µM]	-8%	·	?	?	-13%
Cc1ccsc1C1C=C(c2cccc(Br)c2)Nc2ncnn21 (stereo unspecified)	-23%	-1%	·	12µM*	0%	?
COc1cc(/C=C/C(=O)c2c(O)ccc3c(C)cc(=O)oc23)ccc1O	-22%	·	-92*	?	?	-29%
CCO[C@H]1OC(C(=O)N2CCN(Cc3ccc4c(c3)OCO4)CC2)=C[C@@H](c2csc3ccccc23)[C@@H]1CCCO	?	1%	2	?	12µM*	-7%
COc1ccc(S(=O)(=O)/N=C2/NC(=O)/C(=C/c3ccco3)S2)cc1	-4%	-31%	14	32%	-8%	?
CC(=O)c1nn(-c2ccc(OC(F)(F)F)cc2)nc1Nc1ccc(Cl)cc1	·	·	?	·	·	-1%
O=C(Nc1ccccc1)c1nc[nH]c1C(=O)O	·	·	-19	·	·	?
O=C(CN(CC(=O)Nc1ccc(F)cc1)CC(=O)Nc1ccc(F)cc1)Nc1ccc(F)cc1	·	·	52	·	·	·
CC(C)c1nc(SCC(=O)N2CCCc3ccccc32)c2c(=O)n(C)c(=O)n(C)c2n1	10µM*	2%	-29	?	?	-5%
CCCCC1=NC2(CCCC2)C(=O)N1Cc1ccc(-c2ccccc2-c2nn[nH]n2)cc1	·	1%	·	?	?	4%
COc1cc(NC(=O)COCc2cc(-c3ccc4c(c3)OCO4)on2)cc(OC)c1	·	·	19	·	·	4%
COC(=O)COn1c(-n2nc(C)cc2C)nc2ccccc2c1=O	16%	16%	5	·	9.3µM*	-9%
O=C(CCCN1C(=O)C2CC=CCC2C1=O)Nc1cccc(F)c1 (stereo unspecified)	·	5%	-26	-18%	10%	7%
CCNC(=O)c1nn(-c2ccccc2C)nc1CO	·	·	47	·	·	3%
O=C(O)COc1ccccc1/C=N/NC(=O)CSc1nc2ccccc2n1Cc1ccc(Cl)cc1	5%	2%	-15	?	15µM*	10%
O=C(C[C@H]1C[C@H](C(=O)N2CCCCC2)[C@@]2(CCc3ccccc3)c3[nH]c4ccc(Cl)cc4c3CCN2C1=O)NCCCn1ccnc1	25µM*	-2%	-25	·	·	·

High-throughput results as filed in PubChem BioAssay.
